Source: PubChem BioAssay (National Center for Advancing Translational Sciences (NCATS))
Six1-Eya2 inh = qHTS Assay for Inhibitors of the Six1/Eya2 Interaction. Homeobox protein SIX1 (Homo sapiens) + Protein phosphatase EYA2 (Homo sapiens), …. AlphaScreen GST-Six1/His-Eya2 binding, biochemical; hits give low values. activity change, % (concentration not given with the values). 360,000 compounds, 0.56% hits. AID 651725, 2012; in the data active means activity change below about -65%; inconclusive means mostly about -30% to -63%
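AlphaScreen luminescence read after one hour at 37 °C in darkness. Pin-transferred compounds met GST-Six1 and His-Eya2 protein (5X stock 250 nM/500 nM) plus glutathione donor and Ni-chelate acceptor beads (5X, 50 ug/mL).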
CtBP-E1A inh = qHTS Assay for Inhibitors of the CtBP/E1A Interaction | CtBP / adenovirus E1A interaction (AlphaScreen) | AlphaScreen GST-E1A/His-CtBP binding, 1536-well; hits give low values | activity change, % (concentration not given with the values) | 340,000 compounds, 0.49% hits; in the data active means activity change below about -65%; inconclusive means mostly about -30% to -63%
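GST-E1A and His-tagged CtBP (125 nM each as 5X stock) were preincubated with pin-transferred compound for 2 h at 37 °C in the dark, then glutathione donor and nickel acceptor beads were added for 1 h before AlphaScreen reading.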
VP16 counter = VP16 counterscreen qHTS for inhibitors of ROR gamma transcriptional activity | Potency, µM (doses to about 53.6 µM), hits mostly inhibitors | AID 2546, 2010 | Drosophila S2 Gal4-VP16 UAS-luciferase, luminescence, 20 h | 310,000 compounds, 3.5% hits;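 further: Gal4-VP16 expression switched on by copper sulfate through the metallothionein promoter; nearly all actives have a fitted effect of over 50% in size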
RORg inh = qHTS for inhibitors of ROR gamma transcriptional activity. Nuclear receptor ROR-gamma (Mus musculus), P51450. Drosophila S2 Gal4-RORgamma UAS-luciferase reporter, 20 h. Potency, µM (series often up to 53.6 µM), usual class: inhibitors. 310,000 compounds, 5.4% hits; further: nearly all actives have a fitted effect of over 60% in size
Target sequence (P51450 whole entry, looked up, the tested form may be a part): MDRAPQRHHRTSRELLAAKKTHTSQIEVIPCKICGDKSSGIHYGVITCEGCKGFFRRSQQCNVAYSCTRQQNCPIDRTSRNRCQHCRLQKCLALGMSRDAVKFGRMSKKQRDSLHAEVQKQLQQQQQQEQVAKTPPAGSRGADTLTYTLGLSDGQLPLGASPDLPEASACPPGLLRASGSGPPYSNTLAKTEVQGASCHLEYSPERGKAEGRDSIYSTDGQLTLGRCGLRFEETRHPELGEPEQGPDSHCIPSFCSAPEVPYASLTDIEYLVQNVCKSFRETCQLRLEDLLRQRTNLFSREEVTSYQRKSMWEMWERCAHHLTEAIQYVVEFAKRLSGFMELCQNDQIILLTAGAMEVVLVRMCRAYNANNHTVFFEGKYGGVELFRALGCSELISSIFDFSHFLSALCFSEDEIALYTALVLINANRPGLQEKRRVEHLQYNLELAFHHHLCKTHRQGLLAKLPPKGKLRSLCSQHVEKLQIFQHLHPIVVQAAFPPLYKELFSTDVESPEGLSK
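Drosophila Schneider cells stably carrying a metallothionein-driven Gal4 DBD–ROR gamma fusion and a UAS-Photinus luciferase reporter were exposed to compound for 1 hr, then induced with copper sulfate (700 uM final) for 20 hr at ambient temperature before luminescence reading.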
PKM2 act = qHTS Assay for Activators of Human Muscle isoform 2 Pyruvate Kinase; Pyruvate kinase PKM (Homo sapiens), P14618; purified PKM2, Kinase-Glo ATP luminescence, activation; response scale: 0% is enzyme alone, no compound; Potency, µM (doses to about 57.5 µM), most hits filed as activators; 260,000 compounds, 0.34% hits; AID 1631, 2009; further: nearly all actives have a fitted effect of over 55% in size
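Purified hPK-M2 (>95% pure) converted ADP (0.1 mM final) to ATP with 0.5 mM PEP in 50 mM imidazole pH7.2, KCl, MgCl2, Tween 20, BSA; 1 h at room temperature. ATP detected by Kinase-Glo luminescence.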
A number is an active result; 0 = inactive; ? = inconclusive; - = no result given; [ ] = another dose, or the depositor's remark. An excerpt weighted towards active compounds, which were near 5.6% of everything screened. Unless noted, the call rests on the fitted dose curve; in most records, active means well fitted curve in the direction sought with a large enough effect; inconclusive means small, poorly fitted or top-dose-only effect, or another doubt; inactive means no such curve, though single readings can be large; an effect the other way counts as inactive or inconclusive.

SMILES | Six1-Eya2 inh | CtBP-E1A inh | VP16 counter | RORg inh | PKM2 act
O=C(O)c1ccccc1N/N=C\c1ccnc2ccccc12 | 0 | 0 | ? | 5.01µM | 0
COc1ccc(C(=O)Nc2ccccc2NC(=O)c2ccc(OC)cc2)cc1 | 0 | - | - | - | -
C=CCNc1cc(F)ccc1S(=O)(=O)NCC=C | 0 | 0 | - | - | -
O=C(NNC(=O)c1ccccc1-n1cccc1)c1cncc(Br)c1 | 0 | 0 | - | - | -
NNc1nc(Nc2ccccc2)nc(Nc2ccccc2)n1 | 0 | 0 | 0 | 16µM | 0
Cc1ccc(-c2nc3ccccc3o2)cc1NC(=S)NC(=O)/C=C/c1ccco1 | 0 | 0 | ? | 2µM | 0
Cc1cc(NC(=O)c2sccc2C)n(-c2nc3ccccc3[nH]2)n1 | 0 | - | 3.5µM | 1µM | 0
CC(C)C(=O)Nc1nnc(NC(=S)Nc2ccccc2)s1 | 0 | 0 | 2.8µM | 0.56µM | 0
CCOC(=O)c1c(NC(=O)Nc2ccc(Cl)cc2)sc(C)c1C | 0 | 0 | ? | 0 | 0
O=C(CNC(=O)c1ccccc1F)N/N=C\C=C\c1ccccc1 | 0 | 0 | 0 | 0 | -
CC(C)(C)c1ccc(-c2nc3n(c(=O)c2C#N)CCS3)cc1 | 0 | 0 | 0 | 0 | 0
Cc1cccc(-n2c3nc(=O)[nH]c(=O)c-3cc3cc([N+](=O)[O-])ccc32)c1 | 0 | 0 | ? | ? | 0
O=C(COc1ccc(Cl)cc1)Nc1nnc(-c2ccc3c(c2)CCCC3)o1 | 0 | 0 | ? | 0 | 0
CC(C)c1ccc(/C=N/Nc2ccc(C(=O)O)cc2)cc1 | 0 | 0 | 0.251µM | ? | 0
O=C(O)c1c(-c2ccccc2)oc2ccc(O)cc12 | 0 | - | 0 | 0 | -
Cc1ccc(S(=O)(=O)CCC(=O)c2cccc([N+](=O)[O-])c2)cc1 | 0 | 0 | 5µM | 4µM | 0
COc1ccc(Br)cc1/C=C/C(=O)NC(=S)Nc1ccc(CN2CCOCC2)cc1 | 0 | - | 4.47µM | 1.78µM | 0
CCc1cc2cc(C)cc(C)c2[nH]c1=S | 0 | 0 | 0 | 7.08µM | 0
CCC1=NN2C(=N)/C(=C\c3cccn3-c3ccc(Br)cc3)C(=O)N=C2S1 | 0 | - | 0 | 0 | 0
COc1ccc(C(=O)CSc2nnc(CNc3nc(-c4ccccc4)cs3)n2C)cc1 | -70.9 | -69.9 | 0 | 0 | 0
CCN(CC)CCCC(C)n1c(-c2ccccc2)nc2c(NCc3ccccc3)nc(C)nc21 (stereo not drawn) | - | - | 0 | ? | 0
CCN=C1NN=C(c2cc(C)n(Cc3ccco3)c2C)CS1 | 0 | 0 | ? | 0.28µM | 0
N=C1/C(=C\c2ccc(SCc3ccccc3)o2)C(=O)N=C2SC=NN12 | 0 | - | 0 | 0 | 0
CCOc1ccc(/C(CCC(=O)O)=N/NC(=S)NC(C)C)cc1 | 0 | 0 | ? | 11µM | 0
CCOc1ccccc1Nc1nc(-c2sc(NC(=O)c3ccco3)nc2C)cs1 | 0 | 0 | 0 | 0 | 0
SMILES | Six1-Eya2 inh | CtBP-E1A inh | VP16 counter | RORg inh | PKM2 act
c1ccc2c(c1)Cc1cc3cc4c(cc3nc1-2)OCO4 | - | - | 2.2µM | 2.2µM | 0
COc1ccc(NCc2nc3ccccc3n2CCOc2ccccc2)cc1 | ? | 0 | 0 | 15.8µM | 0
Cc1cc(N(C)C)ccc1N=Nc1ccc2ncccc2c1 | -83 | - | 0 | 0 | 0
O=c1cnc2cnc(N3CCNCC3)nc2n1C1CC1 | - | - | 0 | 0 | -
O=C(N/N=C/c1cc([N+](=O)[O-])ccc1O)c1c[nH]c2ccccc12 | -86 | -78 | ? | 5µM | 0
COc1ccc(Nc2nc(-c3cccs3)nc3ccccc23)cc1S(=O)(=O)N1CCOCC1 | ? | -66.7 | - | - | -
Cn1cc(C(=O)c2cccc(Cl)c2Cl)cc1C(=O)O | 0 | 0 | 0 | 0 | 0
COc1ccccc1C(=O)NCCC(=O)NCc1ccccn1 | 0 | 0 | - | - | -
CCc1ccc(/C=C/C(=O)c2cc(Br)ccc(=O)c2O)cc1 | 0 | 0 | ? | ? | 0
CCOC(=O)N1CCN(c2ccc([N+](=O)[O-])cc2)CC1 | 0 | 0 | 0 | 0 | 0
CN(C)c1ccc(C(C[N+](=O)[O-])c2c(N)n(C)c(=O)n(C)c2=O)c(F)c1C#N (stereo not drawn) | 0 | - | 11µM | 6.3µM | -
Cc1cc(C)cc(NC(=S)N2CC(C)OC(C)C2)c1 (stereo not drawn) | 0 | 0 | ? | 16µM | 0
Cc1ccc(NC(=O)C(c2ccccc2)N2CCN(C(=O)c3ccco3)CC2)cc1Cl (stereo not drawn) | 0 | - | - | - | -
COc1ccc(N(C)S(=O)(=O)c2ccc(Cl)c(C(=O)NCC(C)(C)N3CCOCC3)c2)cc1 | 0 | 0 | - | - | -
CC(=O)c1cccc(CN2CCCC(CCC(=O)NCc3ccccc3F)C2)c1 (stereo not drawn) | ? | 0 | 0 | 0 | 0
CC1CN(S(=O)(=O)c2ccc(C(=O)Nc3nnc(-c4ccc5c(c4)CCCC5)o3)cc2)CC(C)O1 (stereo not drawn) | 0 | 0 | 0.891µM | 0.112µM | 0
C=C(Br)Cn1c(CC)nc2ccccc21 | 0 | 0 | 0 | 0 | 0
COc1ccc(CNC(=O)C(c2ccc(C)o2)N(Cc2cccs2)C(=O)Cc2cccs2)cc1 (stereo not drawn) | 0 | 0 | ? | 0 | 10µM
CCNS(=O)(=O)c1ccc(NC(=O)c2ccc(Cn3cc([N+](=O)[O-])cn3)o2)cc1 | 0 | 0 | 0 | 0 | 17.8µM
C/C=C1\COC(C(=O)NCc2ccccn2)(C(F)(F)F)C=C1C=C(C)C (stereo not drawn) | - | - | 0 | ? | -
Cc1cccc(NC(=S)NC(=O)Cc2ccccc2)c1C | 0 | 0 | 4.47µM | 3.98µM | 0
Cc1cc(OCC(=O)Nc2ccc(N3CCN(C)CC3)cc2)ccc1Cl | 0 | 0 | 0 | 0 | 0
Cn1c2ccccc2c(=O)c2c(=O)n(-c3ccc(F)cc3)c(C3CCCCC3)nc21 | 0 | 0 | - | - | -
COc1ccc(OC)c(CN2C(=O)CN(S(C)(=O)=O)CC2(C)C(=O)NC(C)C)c1 (stereo not drawn) | 0 | 0 | - | - | -
COc1cccc(OC)c1C(=O)Nc1cc(C)nn1-c1nc2ccccc2[nH]1 | 0 | 0 | ? | 3.5µM | 0
SMILES | Six1-Eya2 inh | CtBP-E1A inh | VP16 counter | RORg inh | PKM2 act
Cc1ccc(C)c(N2CCN(C(=S)Nc3ccc4nc(N5CCOCC5)cc(C)c4c3)CC2)c1 | 0 | 0 | ? | 5.6µM | 0
CC(C)C(=O)NC(c1ccco1)c1ccc2cccnc2c1O (stereo not drawn) | -93.1 | -90.8 | 5.01µM | 2.82µM | 0
CCOC(=O)c1sc(NNC(=O)c2ccc(C)cc2)nc1C | 0 | 0 | ? | 0.79µM | 0
CCc1ncc(CN2CCCC(C(=O)Nc3ccc(-c4cscn4)cc3)C2)cn1 (stereo not drawn) | 0 | 0 | 0 | 0 | -
Cc1oc(-c2nc3ccccc3n2C)cc1C(=O)c1ccccc1 | 0 | 0 | ? | 11.2µM | 0
N#Cc1ccc(/C=N/NC(=S)Nc2ccc(S(=O)(=O)N3CCOCC3)cc2)cc1 | 0 | 0 | ? | 1.8µM | 0
O=C(CCCN1C(=O)/C(=C\c2ccccc2)SC1=S)Nc1cccc(C(=O)O)c1 | 0 | 0 | 0 | 0 | 0
